# Records with an inconclusive call do not appear. Active and inactive are the calls of the source. Calls follow the shape of the dose curve; as a rule, active = well fitted cell-killing curve with a large enough effect in the repeat runs; inconclusive = weak or mixed curves; inactive = no such curve, though single readings can be large or run the other way.
# Assay: qHTS assay to identify small molecule antagonists of the androgen receptor (AR) signaling pathway - cell viability counter screen (AID 743033; also: nearly all actives have a fitted effect of over 45% in size)
# Details: AR-bla HEK293 viability, CellTiter-Glo luminescence, 16 h; series mostly up to 58.5 µM; activity change, negative = cytotoxicity: at the top concentration
# Description: National Center for Advancing Translational Sciences [NCATS]
# NIH Chemical Genomics Center [NCGC]
# U.S. Environmental Protection Agency [EPA]
# National Institutes of Environmental Health Sciences [NIEHS]
# National Toxicology Program [NTP]
# U.S. Food and Drug Administration [FDA]
# Androgen receptor (AR), a nuclear hormone receptor, plays a critical role in AR-dependent prostate cancer and other androgen related diseases. Endocrine disrupting chemicals (EDCs) and their interactions with steroid hormone receptors like AR may cause disruption of normal endocrine function as well as interfere with metabolic homeostasis, reproduction, developmental and behavioral functions. To identify the compounds that inhibit AR signaling, GeneBLAzer AR-UAS-bla-GripTite cell line (Invitrogen, Carlsbad, CA, USA) containing a beta-lactamase reporter gene under control of an Upstream Activator Sequence (UAS) stably integrated into HEK293 cells was used to screen the Tox21 10K compound library. The cytotoxicity of the Tox21 compound library against the AR-bla cell line was tested in parallel by measuring the cell viability using CellTiter-Glo assay in the same wells.
# Tox21 Assay Protocol Summary:
# AR-bla cells were dispensed at 2,000 cells/5 uL of assay medium per well into black wall/clear-bottom 1536-well plates using a Multidrop Combi (ThermoFisher Scientific, Waltham, MA) dispenser. After the assay plates were incubated at a 37C and 5% CO2 for 4 hr, 23 nL of compounds dissolved in DMSO, positive controls or DMSO only was transferred to the assay plate by a Pintool station (Kalypsys, San Diego, CA), followed by addition of 1 uL of agonist (R1881) in culture medium using a Bioraptr Flying Reagent Dispenser (FRD) workstation (Beckman Coulter, Indianapolis, IN, USA). The plates were incubated at a 37C and 5% CO2 for 16 h. After 1 uL of LiveBLAzerTM B/G FRET substrate was added using a Bioraptr FRD, the plates were incubated at room temperature for 2 h and fluorescence intensity was measured by an Envision plate reader (PerkinElmer, Shelton, CT). For cell viability readout that measures cytotoxicity, 4 ul/well of CellTiter-Glo reagent was added into the assay plates using a Bioraptr FRD. After 30 min incubation at room temperature, the luminescence intensity in the plates was measured using a ViewLux (PerkinElmer) plate reader.
# % is scaled to controls: 0 for no effect and ±100 for the full control effect; potency is read from the fitted curve at half-maximal effect.
Compound,"activity change, negative = cytotoxicity",Potency
CC1=C2[C@@H]([C@H](C)CC[C@H]2/C=C(\C)C(=O)O)[C@H](O)C1,-8.5% (inactive),–
CCCCC(CC)COS(=O)(=O)O (stereo not given),–,inactive
CCCCOC(=O)CCCCC(=O)OCCCC,4.03% (inactive),–
N[C@@H](Cc1cc(I)c(O)c(I)c1)C(=O)O,-0.0323% (inactive),–
OCC(CO)n1cnc(-c2ccc(F)cc2)c1-c1ccnc(Oc2ccccc2)n1,-7.55% (inactive),–
O=NN(CCCl)C(=O)NCCCl,3.08% (inactive),–
CCCCCCCCCCCCCCCCCC(=O)OCC(CC)CCCC (stereo not given),8.86% (inactive),–
CC(C)N(C)C,13% (inactive),–
O=C1OC[C@H](Cc2cccc(O)c2)[C@H]1Cc1cccc(O)c1,-0.952% [at 27 µM] (inactive),–
CC(C)COC(=O)c1ccc(O)cc1,-14.6% (inactive),–
CCN(CC)c1ccc(C(=C2C=CC(=[N+](CC)CC)C=C2)c2ccc(S(=O)(=O)O)cc2S(=O)(=O)[O-])cc1,–,21.9 µM (active)
CC(=O)OCC1=C(C(=O)O)N2C(=O)[C@@H](NC(=O)CSc3ccncc3)[C@H]2SC1,2.05% (inactive),–
Cc1ccc2nc(N)[nH]c(=O)c2c1Sc1ccncc1,-13.2% (inactive),–
[Cl][Nd]([Cl])[Cl],6.68% (inactive),–
COc1ccc(C(=O)NCc2ccc(OCCN(C)C)cc2)cc1OC,8.15% (inactive),–
CCCCCc1ccco1,-13% (inactive),–
C=CCOC(=O)COCCC(C)C,4.2% (inactive),–
COc1ccc(CCN(C)CCCN2CCc3cc(OC)c(OC)cc3CC2=O)cc1OC,-2.56% (inactive),–
CCCCCCCCCCCCCCCC(=O)OCC,-0.921% (inactive),–
O=C(c1ccccc1)C1CCC1,0.718% (inactive),–

Compound,"activity change, negative = cytotoxicity",Potency
O=C(O)CNC(=O)c1ccccc1I,1.18% (inactive),–
C=C(C)c1ccccc1,0.0985% (inactive),–
CC12CC3CC(C)(C1)CC(N)(C3)C2,-18.8% (inactive),–
C=C(C)C(=O)OCCC(F)(F)C(F)(F)C(F)(F)C(F)(F)C(F)(F)C(F)(F)F,-0.371% (inactive),–
CC1=CC[C@@H]2C[C@H]1C2(C)C,5.59% [at 15.1 µM] (inactive),–
c1ccc2sc(SSc3nc4ccccc4s3)nc2c1,-0.212% (inactive),–
O=C(CCS)OCC(COC(=O)CCS)(COC(=O)CCS)COC(=O)CCS,-10.6% (inactive),–
CCN(CC)c1cccc(O)c1,0.96% [at 78.9 µM] (inactive),–
CC[C@H]1OC(=O)[C@H](C)[C@@H](O[C@H]2C[C@@](C)(OC)[C@@H](O)[C@H](C)O2)[C@H](C)[C@@H](O[C@@H]2O[C@H](C)C[C@H](N(C)C)[C@H]2O)[C@](C)(O)C[C@@H](C)CN(C)[C@H](C)[C@@H](O)[C@]1(C)O,–,inactive
O=CNNC=O,0.663% [at 78.9 µM] (inactive),–
NC(=O)CCCCC(N)=O,1.02% [at 78.9 µM] (inactive),–
O=C(Oc1ccccc1)c1ccc2ccccc2c1O,-10% (inactive),–
CC(=O)OCCC(C)CC(C)(C)C (stereo not given),1.87% (inactive),–
Nc1ccc(F)cc1,-5.73% [at 78.9 µM] (inactive),–
CCCCCC,0.0441% (inactive),–
Cc1cc([N+](=O)[O-])ccc1N,3.59% (inactive),–
CSSc1ccoc1C,0.292% (inactive),–
CCCCCCCC(=O)OCCCCCC,0.5% (inactive),–
CCCCC[C@H](O)/C=C/[C@H]1[C@H](O)CC(=O)[C@@H]1C/C=C\CCCC(=O)O,-1.67% (inactive),–
COc1ccc(C2C(=O)c3ccccc3C2=O)cc1,-19.9% (inactive),–

# Source: PubChem BioAssay (Tox21)
